PubChem BioAssay (NCATS)
Inconclusive results are not listed. Unmarked numbers belong to inactive results. Calls of active or inactive are those of the source. Calls come from the whole dose curve; as a rule, active = well fitted cell-killing curve with a large enough effect; inconclusive = small, poorly fitted or top-dose-only effect; inactive = flat fitted curve, though single readings scatter.

Experiments:
[1] = Cellular viability qHTS for adrenocortical cancer (ACC) cell line SW-13 (AID 1963989); settings: SW-13 ACC cells viability, CellTiter-Glo, 48 h; activity (max response): stronger effect = lower value; note: nearly all actives have a fitted effect of over 65% in size;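 for activity (max response): cells grown in serum-free medium with ITS supplement; % is set by controls: 0 for no effect and ±100 for the full control effect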
Procedure, shortened: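 48 h treatment, SW-13 in ITS/DMEM serum-free; doses up to 46 uM; readout CellTiter-Glo luminescence; curve fit four-parameter logistic.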

[2] = Cellular viability qHTS for adrenocortical cancer (ACC) cell line NCI-H295R (AID 1963990); settings: CellTiter-Glo ATP luminescence, 48 h; series mostly up to 46.1 µM; note: nearly all actives have a fitted effect of over 60% in size
Procedure, shortened: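 Compound titrations (up to 46 uM final) are applied to NCI-H295R cultures for 48 h at 37C. Viable cell number is estimated by CellTiter-Glo signal, normalised to DMSO and doxorubicin controls.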
Potency is the fitted concentration of half-maximal effect.

Row | SMILES | activity (max response) [1] [%] | Potency [2] | Potency [1]
1 | O=C(Nc1ccc2c(c1)CCN(Cc1ncn[nH]1)C2)c1ccccc1-c1ccc(C(F)(F)F)cc1 | -15.2 | inactive | –
2 | Cc1cc(NS(=O)(=O)c2ccc(N)cc2)no1 | 13.2 | inactive | –
3 | COC(=O)C1=C(C)NC(c2ncc(F)cc2F)=N[C@@H]1c1ccc(F)cc1Cl | -20.4 | inactive | –
4 | COC(=O)C1=C(C)NC(C)=C(C(=O)OCC(C)=O)C1c1ccccc1[N+](=O)[O-] (stereo unspecified) | – | 6.51 µM (active) | 16.4 µM (active)
5 | CC(=O)Oc1ccc(C2(c3ccc(OC(C)=O)cc3)C(=O)Nc3ccccc32)cc1 | -6.19 | inactive | –
6 | Clc1cccc(-c2ccc(-c3nnc(CCCc4ccc5cccnc5n4)o3)cc2)c1 | -11.9 | inactive | –
7 | Cc1ccc(C(C)C)cc2c(C)ccc1-2 | 0.775 | inactive | –
8 | O=C(CN1CCN(Cc2ccc3c(c2)OCO3)CC1)N1c2ccccc2Sc2ccccc21 | -10.1 | inactive | –
9 | CN/C(=C\[N+](=O)[O-])NCCSCc1ccc(CN(C)C)o1 | 0.385 | inactive | –
10 | CCNC(=O)[C@H]1O[C@@H](n2cnc3c(N)nc(NCCc4ccc(CCC(=O)O)cc4)nc32)[C@H](O)[C@@H]1O | -2.22 | inactive | –
11 | COc1ccc(-n2cnc3cc(C(=O)N4CCCCC4)ccc32)cc1 | -10.1 | inactive | –
12 | CCN1C(=O)c2ccccc2C1Nc1ccc(OCCN2CCCCC2)cc1 (stereo unspecified) | 0.694 | inactive | –
13 | CC(=O)OCC(=O)[C@@]1(O)CC[C@H]2[C@@H]3CCC4=CC(=O)C=C[C@]4(C)[C@@]3(F)[C@@H](O)C[C@@]21C | 2.62 | inactive | –
14 | Cc1c(I)c(=O)n(-c2ccccc2)n1C | 0.251 | inactive | –
15 | NC(N)=NC(=O)Cc1c(Cl)cccc1Cl | -7.72 | inactive | –
16 | Nc1cc(C(F)(F)F)c(-c2nc(N3CCOCC3)nc(N3CCOCC3)n2)cn1 | – | 2 µM (active) | 11.2 µM (active)
17 | CC1=C(CO)C(=O)O[C@@H]([C@@H](C)[C@H]2CC[C@H]3[C@@H]4C[C@H]5O[C@]56[C@@H](O)C=CC(=O)[C@]6(C)[C@H]4CC[C@]23C)C1 | – | 0.447 µM (active) | 1.58 µM (active)
18 | N#Cc1ccc(N(Cc2ccc(Br)cc2)n2cnnc2)cc1 | -0.886 | inactive | –
